Source: PubChem BioAssay (several laboratories)
FGF22 binding – binders of human FGF22 protein, primary screen, FGF22 synaptogenesis inhibitor project, biophysical, thermal shift, single point | Fibroblast growth factor 22 (Homo sapiens), Q9HCT0 | recombinant FGF22 thermal shift, SYPRO orange fluorescence; percent of sucrose octasulfate shift, DMSO zero | activity (Tm shift, normalised), % at 9.99 µM | 340,000 compounds, 1.5% hits | AID 651658, 2012;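 active = mean Tm shift, scaled 0 neutral to 100 positive control, at about 1.3% or above, every replicate too, limit read from the data; inconclusive = no clear call, values can overlap the other calls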
Target sequence (Q9HCT0 whole entry, looked up): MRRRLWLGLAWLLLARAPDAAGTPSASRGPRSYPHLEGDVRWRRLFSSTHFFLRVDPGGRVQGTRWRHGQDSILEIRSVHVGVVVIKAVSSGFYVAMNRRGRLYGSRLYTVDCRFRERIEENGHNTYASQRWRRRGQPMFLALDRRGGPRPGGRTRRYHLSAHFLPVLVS
Wnt bcat act – Wnt/beta-catenin pathway activators, primary screen, cell-based, plate reader, single point; Wnt/beta-catenin reporter cell assay, activator; activation, % at 9.35 µM; 300,000 compounds, 1.2% hits; in the data active = activation above about 30%, passing the limit was not always enough; inconclusive = no clear call, values can overlap the other calls;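 also: 0% = neutral control wells and 100% = positive control wells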
MITF act – activators of MITF-driven TRPM1 promoter reporter, primary screen, cell-based, SK-MEL-5, luciferase, single point | SK-MEL-5 TRPM1-promoter luciferase, 24 h; % of positive control, neutral wells = 0 | activation, % at 12.5 µM | 300,000 compounds, 0.75% hits;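 active = mean activation of at least 80% with every replicate also reaching 80%; inconclusive = mean reaches 80% but some replicate falls short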;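 also: 0% = neutral control wells and 100% = parthenolide positive control wells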
AF4-AF9 inh – inhibitors of AF4 peptide binding to AF9, primary screen, biochemical, AlphaScreen, biotin-AF4 peptide, FLAG-AF9, single point | Protein AF-9 (Homo sapiens), P42568 | inhibition, % at 10 µM | 350,000 compounds, 0.47% hits | AID 651704, 2012;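 active = every replicate reaching a set inhibition limit, whatever the replicate mean, cut at about 25% in these data; inconclusive = mean inhibition reaches that limit but some replicates miss it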;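 also: 0% = plate neutral control median and 100% = total signal loss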
SMARCA2 activ – SMARCA2 (BRM) function activators, primary screen, cell-based, luminescence, high throughput. MG213 cells, MMTV-luciferase reporter, dexamethasone, overnight. activation, % at 9.1 µM. 370,000 compounds, 1% hits. AID 652017, 2013; in the data active = activation above about 7.8%;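 also: 0% = vehicle wells and 100% = reference activator wells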
esBAF inh – Bmi1 luciferase reporter increase in mESCs, primary screen, esBAF inhibitor project, mouse ES cells, Bmi1 luciferase knock-in, single point | 24 h; 100% = twice the neutral-well signal | reporter increase, % at 12.5 µM | 350,000 compounds, 2% hits; in the data active = activation above about 40%; inconclusive = no clear call, values can overlap the other calls;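 also: 0% = median of the plate's neutral control wells and 100% = double that signal; a rise in the Bmi1 reporter signal indicates esBAF inhibition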
Active calls of the source: *; ? = inconclusive; nt = not tested or not shown. An excerpt weighted towards active compounds, which were near 4.3% of everything screened.

SMILES	FGF22 binding	Wnt bcat act	MITF act	AF4-AF9 inh	SMARCA2 activ	esBAF inh
C[C@@H](NC(=O)C[C@@H]1C[C@@H]2c3cc(NC(=O)CC4CC4)ccc3O[C@@H]2[C@@H](CO)O1)c1ccccc1	nt	nt	nt	-1	nt	-2
Cc1cc(S(=O)(=O)NC2CCCCC2)ccc1OCC(=O)NCC1CCCO1 (stereo unspecified)	0	-1	2	-2	3	1
Nc1nc(-c2ccc3ccccc3c2)cs1	0	17	?	3	2	nt
CCCN1C[C@H](C)[C@@H](OC)CN(C)C(=O)c2ccc(NC(=O)c3cccc(OC)c3)cc2OC[C@H]1C	0	nt	nt	2	nt	-1
Cc1cccc(C)c1OCC(=O)Nn1c(=O)[nH]c2ccccc2c1=O	43*	-9	-4	-1	-1	nt
O=C(CN1CCOCC1)N1CC[C@@H]2[C@H](CO)Nc3ccc(-c4ccccc4F)cc3[C@@H]21	0	nt	nt	nt	nt	42*
O=C(Cc1ccccc1[N+](=O)[O-])NCc1ccc(Cl)cc1	nt	nt	29	nt	3	nt
CC1CCCN(C(=O)c2sc3cc([N+](=O)[O-])ccc3c2Cl)C1 (stereo unspecified)	nt	nt	36	nt	1	46*
C[C@@H]1CN([C@H](C)CO)C(=O)c2cc(C#C[C@@H](C)O)cnc2O[C@@H]1CN(C)C(=O)Cc1ccccn1	0	nt	nt	-3	nt	0
C[C@@H]1CN([C@@H](C)CO)C(=O)Cc2cc(NC(=O)Nc3ccccc3)ccc2O[C@@H]1CN(C)S(C)(=O)=O	0	nt	nt	2	nt	0
Nn1c(SCC(=O)Nc2ccccc2-c2ccccc2)nnc1-c1cc(-c2ccccc2)n[nH]1	nt	nt	nt	nt	-6	nt
C[C@@H]1CN([C@H](C)CO)C(=O)c2cccc(NC(=O)c3ccc(-c4nccs4)cc3)c2O[C@@H]1CN(C)S(=O)(=O)c1ccc(Cl)cc1	0	nt	nt	-1	nt	-2
O=C(CN(Cc1ccccc1Cl)S(=O)(=O)c1ccc(Cl)cc1)N/N=C/c1ccc(C(=O)O)cc1	1.5*	4	9	1	1	9
Brc1ccccc1-c1nnc(CSc2nncn2-c2ccccc2)o1	nt	35*	1	nt	-5	28
CCOP(=O)(OCC)c1nc(-c2ccc(Cl)cc2)oc1NCc1ccccc1	43*	-2	-6	2	2	nt
Cc1ccc(NCCC(=O)c2cccs2)cc1Cl	nt	19	29	nt	4	55*
CO[C@@H]1CN(C)C(=O)c2cc(NS(C)(=O)=O)ccc2OC[C@@H](C)N(C(=O)C2CCOCC2)C[C@@H]1C	0	nt	nt	-14	nt	-13
CCC(c1ccccc1)c1nc(-c2ccccn2)no1 (stereo unspecified)	nt	nt	25	nt	0	47*
Cc1noc(C)c1NC(=O)N(C)C[C@H]1OCCCC[C@H](C)Oc2ccc(NS(=O)(=O)c3c(C)noc3C)cc2C(=O)N([C@H](C)CO)C[C@@H]1C	0	nt	nt	0	nt	0
CCn1ccnc1[C@@H]1C[C@H]2CN(Cc3cccc(Cl)c3)C(=O)[C@]23CCCN13	0	0	-7	0	0	nt
COCCCN1C(=O)C(=O)/C(=C(/O)c2ccc(S(=O)(=O)N3CCCCC3)cc2)C1c1ccc(O)cc1 (stereo unspecified)	43*	-2	3	2	-2	1
CCN(CC)c1ccc(NC(=S)Nc2ccc(F)cc2)cc1	42	0	32	27*	2	7
Cc1cc(OC(C)C(N)=O)nc(-c2ccccc2)n1 (stereo unspecified)	0	39*	-4	1	0	10
c1cc(-c2cc3nc(NCC4CC4)ccn3n2)ccc1OCCN1CCOCC1	0	4	nt	6	0	46*
O=C(Nc1nnc(Cc2ccc([N+](=O)[O-])cc2)s1)c1ccc2c(c1)OCO2	0	2	17	-2	-1	nt
SMILES	FGF22 binding	Wnt bcat act	MITF act	AF4-AF9 inh	SMARCA2 activ	esBAF inh
O=c1[nH]c2ccccc2nc1/C=C/c1ccc(F)cc1	43*	-1	47	-2	3	56*
COc1ccc(-c2ccc(SCC(=O)Nc3nnc(C)s3)nn2)cc1	0	35*	20	2	0	nt
N#Cc1nc(-c2ccc(OCc3ccccc3)cc2)oc1NCc1ccco1	nt	nt	11	nt	-5	2
CCOC(=O)c1cnn(-c2ccccc2)c1NC(=O)CN1CCCCC1	0	41*	nt	-1	-4	-5
CN(C)C(=O)c1cccc(-c2ccc3c(c2)[C@H]2[C@H](CCN2Cc2ccccc2F)[C@H](CO)N3)c1	0	nt	nt	nt	nt	10
Cc1cc(Cl)n2ncc(-c3ccccc3)c2n1	0	-3	nt	3	1	48*
CSCCC(NS(=O)(=O)c1ccc2ccccc2c1)C(=O)O (stereo unspecified)	nt	-2	3	nt	1	-3
CCOCC(=O)NC(=O)N1C[C@H]2CON(C)[C@H]2C[C@H]1c1ccc(OC)cc1	nt	nt	nt	nt	-3	nt
CC(=O)n1nc(-c2ccc(C)cc2)nc1NCc1ccco1	0	11	105*	1	3	nt
C/C(=C\C(=O)c1ccc(C)o1)Nc1ccc2c(c1)OCO2	nt	nt	79	nt	1	66*
COc1cccc(NC(=O)Nc2ccncc2)c1	nt	1	3	nt	-1	nt
O=C(/C=C/c1ccc2c(c1)OCO2)Nc1nncs1	0	61*	nt	-5	6	nt
COc1cc(Br)cc(/C=C/c2ccc3cccc(O)c3n2)c1OC	0	1	-22	-2	0	9
COc1ccc(C2CC(c3ccc4ccccc4c3OC(C)=O)=NN2C(C)=O)cc1 (stereo unspecified)	0	58*	nt	-1	4	nt
CCCCOc1ccc(C(=O)N/C(=C/c2cccc([N+](=O)[O-])c2)C(=O)O)cc1	52*	-1	1	-5	0	nt
Cc1ccc(OC(=O)N2CCOCC2)cc1	nt	10	nt	nt	0	22
Cc1nonc1CN(C)C(=O)c1ccc(OC2CCN(Cc3ccccn3)CC2)cc1	44*	-2	1	1	-6	-3
Cc1ccc2nc(-c3sc4nc(C)ccc4c3N)[nH]c2c1	nt	nt	nt	nt	5	-22
CCOCc1c(C(=O)OCC(=O)Nc2ccccc2C(N)=O)oc2ccccc12	0	39*	-4	-1	-2	-3
COc1ccccc1CN1CC(C(=O)NCCCc2ccc(F)cc2)CCC1=O (stereo unspecified)	0	-2	5	42*	-4	-1
O=C(NNC(=O)c1cc2ccccc2o1)c1ccc(F)cc1	0	4	23	-1	3	20
Cc1cc2ccc3ccccc3c2cc1CN(C)C	0	27	nt	nt	1	nt
O=C(Nc1ccc(N2CCCC2)cc1)c1ccccc1F	nt	nt	61	nt	4	42*
